# Results from PMC7862700, “An all-to-all approach to the identification of sequence-specific readers for epigenetic DNA modifications on cytosine”.
# Legend:
# Experiment in all cases: DAPPL (digital affinity profiling via proximity ligation, sequencing); 10 mM Tris-HCl pH 7.5, 50 mM NaCl, 1 mM DTT, 4% glycerol, room temperature, 30 min; GST-TFs on glutathione beads, 16-mer random dsDNA library, 0.1% formaldehyde crosslink after washing; high values mean tight binding
# FEV = target: T1, FEV (Homo sapiens, UniProt Q99581 1-238); conditions: protein: recombinant; tags: N-terminal GST; dsDNA, one strand shown
# T1 sequence: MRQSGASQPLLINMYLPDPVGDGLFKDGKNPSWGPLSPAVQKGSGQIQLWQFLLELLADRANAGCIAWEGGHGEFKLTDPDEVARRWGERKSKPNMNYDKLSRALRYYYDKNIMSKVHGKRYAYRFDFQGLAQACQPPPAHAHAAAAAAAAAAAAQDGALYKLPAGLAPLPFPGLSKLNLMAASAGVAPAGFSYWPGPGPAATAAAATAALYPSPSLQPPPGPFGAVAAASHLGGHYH
# Summary of the method: (§1)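 Each value of binding signal is a hexamer's read frequency for a factor divided by the same hexamer's frequency in the tag-only sample. Barcoded, bead-captured GST fusions of human transcription factors made in yeast were pooled with that sample and incubated with 200 nmole of a random double-stranded 16-mer DNA library in Tris/NaCl/DTT/glycerol buffer at room temperature for 30 min. Washing, 0.1% formaldehyde crosslinking, proximity ligation, PCR and Illumina NextSeq500 sequencing followed.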
# ETV5 = ETV5 (Homo sapiens, UniProt P41161 1-510); conditions: protein: recombinant; tags: N-terminal GST; dsDNA, one strand shown
# Summary of the method: as §1
# HSF1 = HSF1 (Homo sapiens, UniProt Q00613 1-529); conditions: protein: recombinant; tags: N-terminal GST; chain copies: 3; dsDNA, one strand shown
# Summary of the method: as §1
# SPIC = target: T2, SPIC (Homo sapiens, UniProt Q8N5J4 1-248); conditions: protein: recombinant; tags: N-terminal GST; dsDNA, one strand shown
# T2 sequence: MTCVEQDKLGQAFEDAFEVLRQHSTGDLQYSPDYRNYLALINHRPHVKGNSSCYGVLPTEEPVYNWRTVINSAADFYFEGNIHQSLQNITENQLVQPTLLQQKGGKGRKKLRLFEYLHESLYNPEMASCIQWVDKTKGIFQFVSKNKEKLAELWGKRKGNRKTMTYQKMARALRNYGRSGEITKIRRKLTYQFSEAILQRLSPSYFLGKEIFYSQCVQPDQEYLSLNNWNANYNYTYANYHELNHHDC
# Summary of the method: as §1
# ELF4 = ELF4 (Homo sapiens, UniProt Q99607 1-663); conditions: protein: recombinant; tags: N-terminal GST; dsDNA, one strand shown
# Summary of the method: as §1
# ELK4 = target: T3, ELK4 (Homo sapiens, UniProt P28324-2 1-405); conditions: protein: recombinant; tags: N-terminal GST; dsDNA, one strand shown
# T3 sequence: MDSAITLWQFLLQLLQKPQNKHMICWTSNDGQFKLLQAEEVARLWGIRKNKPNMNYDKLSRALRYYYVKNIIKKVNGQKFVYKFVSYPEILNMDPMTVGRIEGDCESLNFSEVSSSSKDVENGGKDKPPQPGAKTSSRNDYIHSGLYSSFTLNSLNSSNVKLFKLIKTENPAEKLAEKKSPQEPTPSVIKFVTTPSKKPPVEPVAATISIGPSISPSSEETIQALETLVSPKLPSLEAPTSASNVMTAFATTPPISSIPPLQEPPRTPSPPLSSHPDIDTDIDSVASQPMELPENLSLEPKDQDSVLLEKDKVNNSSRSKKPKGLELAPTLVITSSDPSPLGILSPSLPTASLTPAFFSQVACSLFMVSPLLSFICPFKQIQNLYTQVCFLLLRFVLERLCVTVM
# Summary of the method: as §1
# ETV2 = target: T4, ETV2 (Homo sapiens, UniProt O00321 1-342); conditions: protein: recombinant; tags: N-terminal GST; dsDNA, one strand shown
# T4 sequence: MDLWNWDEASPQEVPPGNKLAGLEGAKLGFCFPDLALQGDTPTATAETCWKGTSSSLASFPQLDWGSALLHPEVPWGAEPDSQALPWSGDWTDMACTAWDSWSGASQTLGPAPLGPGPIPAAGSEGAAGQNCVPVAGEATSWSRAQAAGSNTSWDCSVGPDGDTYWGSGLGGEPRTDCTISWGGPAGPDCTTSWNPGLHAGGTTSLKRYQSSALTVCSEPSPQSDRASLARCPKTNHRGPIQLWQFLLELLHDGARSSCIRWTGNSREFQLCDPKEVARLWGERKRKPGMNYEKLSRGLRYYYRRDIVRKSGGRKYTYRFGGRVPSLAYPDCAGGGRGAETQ
# Summary of the method: as §1
# ELF3 = target: T5, ELF3 (Homo sapiens, UniProt P78545 1-371); conditions: protein: recombinant; tags: N-terminal GST; dsDNA, one strand shown
# T5 sequence: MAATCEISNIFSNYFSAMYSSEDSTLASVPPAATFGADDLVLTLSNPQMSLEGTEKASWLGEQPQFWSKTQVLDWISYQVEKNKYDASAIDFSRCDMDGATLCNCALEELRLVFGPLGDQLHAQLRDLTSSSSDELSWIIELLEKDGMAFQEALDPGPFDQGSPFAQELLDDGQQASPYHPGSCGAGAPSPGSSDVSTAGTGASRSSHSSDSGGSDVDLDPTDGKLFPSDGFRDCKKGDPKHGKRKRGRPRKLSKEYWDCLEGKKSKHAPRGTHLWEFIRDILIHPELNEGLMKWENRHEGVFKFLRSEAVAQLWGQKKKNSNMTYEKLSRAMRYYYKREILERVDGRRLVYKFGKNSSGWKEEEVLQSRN
# Summary of the method: as §1
# CRX = CRX (Homo sapiens, UniProt O43186 1-299); conditions: protein: recombinant; tags: N-terminal GST; dsDNA, one strand shown
# Summary of the method: as §1
# ETV1 = ETV1 (Homo sapiens, UniProt P50549 1-477); conditions: protein: recombinant; tags: N-terminal GST; dsDNA, one strand shown
# Summary of the method: as §1
# ERF = target: T6, ERF (Homo sapiens, UniProt P50548 1-548); conditions: protein: recombinant; tags: N-terminal GST; dsDNA, one strand shown
# T6 sequence: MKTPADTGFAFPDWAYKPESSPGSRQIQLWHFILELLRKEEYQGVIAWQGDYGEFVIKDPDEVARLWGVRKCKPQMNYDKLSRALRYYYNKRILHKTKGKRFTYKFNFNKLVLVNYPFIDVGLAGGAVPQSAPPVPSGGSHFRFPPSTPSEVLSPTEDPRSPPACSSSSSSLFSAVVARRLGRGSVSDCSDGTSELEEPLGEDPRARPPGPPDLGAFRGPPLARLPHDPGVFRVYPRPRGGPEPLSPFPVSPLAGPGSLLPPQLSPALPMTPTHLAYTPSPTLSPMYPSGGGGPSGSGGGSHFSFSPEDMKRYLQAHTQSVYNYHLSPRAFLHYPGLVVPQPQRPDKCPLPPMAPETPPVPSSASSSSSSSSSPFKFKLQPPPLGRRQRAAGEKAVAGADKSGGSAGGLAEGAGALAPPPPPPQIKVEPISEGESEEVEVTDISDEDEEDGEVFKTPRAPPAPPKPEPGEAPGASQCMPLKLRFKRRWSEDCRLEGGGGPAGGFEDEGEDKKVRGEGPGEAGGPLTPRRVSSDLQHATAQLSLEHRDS
# Summary of the method: as §1
# ETV3L = target: T7, ETV3L (Homo sapiens, UniProt Q6ZN32 1-361); conditions: protein: recombinant; tags: N-terminal GST; dsDNA, one strand shown
# T7 sequence: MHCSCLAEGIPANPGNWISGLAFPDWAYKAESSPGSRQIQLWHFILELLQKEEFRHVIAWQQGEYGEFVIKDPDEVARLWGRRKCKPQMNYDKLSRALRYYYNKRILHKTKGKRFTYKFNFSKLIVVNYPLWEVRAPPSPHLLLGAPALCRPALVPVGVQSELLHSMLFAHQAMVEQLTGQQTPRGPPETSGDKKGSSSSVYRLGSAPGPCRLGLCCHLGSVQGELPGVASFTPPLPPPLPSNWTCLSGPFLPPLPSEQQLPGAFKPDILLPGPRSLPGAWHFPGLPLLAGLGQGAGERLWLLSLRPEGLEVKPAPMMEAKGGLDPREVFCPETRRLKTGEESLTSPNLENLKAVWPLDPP
# Summary of the method: as §1
# ETS2 = target: T8, ETS2 (Homo sapiens, UniProt P15036 1-469); conditions: protein: recombinant; tags: N-terminal GST; dsDNA, one strand shown
# T8 sequence: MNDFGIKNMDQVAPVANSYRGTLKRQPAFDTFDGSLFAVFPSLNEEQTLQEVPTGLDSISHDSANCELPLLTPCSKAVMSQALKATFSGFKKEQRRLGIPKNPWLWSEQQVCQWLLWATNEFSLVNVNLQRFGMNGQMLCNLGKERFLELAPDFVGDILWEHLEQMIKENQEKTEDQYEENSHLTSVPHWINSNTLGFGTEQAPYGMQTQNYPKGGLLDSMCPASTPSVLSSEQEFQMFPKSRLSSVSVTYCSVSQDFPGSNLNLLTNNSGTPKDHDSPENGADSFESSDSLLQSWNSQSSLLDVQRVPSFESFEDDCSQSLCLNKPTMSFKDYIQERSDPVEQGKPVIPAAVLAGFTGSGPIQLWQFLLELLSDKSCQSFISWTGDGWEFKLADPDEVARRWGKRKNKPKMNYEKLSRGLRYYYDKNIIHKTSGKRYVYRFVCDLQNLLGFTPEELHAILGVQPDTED
# Summary of the method: as §1
# SPDEF = target: T9, SPDEF (Homo sapiens, UniProt O95238 1-335); conditions: protein: recombinant; tags: N-terminal GST; dsDNA, one strand shown
# T9 sequence: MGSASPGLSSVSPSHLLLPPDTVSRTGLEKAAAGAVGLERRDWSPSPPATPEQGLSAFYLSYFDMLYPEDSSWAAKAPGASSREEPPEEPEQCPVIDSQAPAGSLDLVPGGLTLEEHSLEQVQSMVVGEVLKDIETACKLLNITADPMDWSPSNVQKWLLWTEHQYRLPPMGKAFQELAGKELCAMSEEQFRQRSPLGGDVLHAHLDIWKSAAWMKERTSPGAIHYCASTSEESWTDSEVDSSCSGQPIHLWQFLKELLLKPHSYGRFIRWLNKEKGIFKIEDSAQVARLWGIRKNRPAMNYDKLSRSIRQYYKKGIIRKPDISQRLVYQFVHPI
# Summary of the method: as §1
# ETV7 = target: T10, ETV7 (Homo sapiens, UniProt Q9Y603 1-341); conditions: protein: recombinant; tags: N-terminal GST; dsDNA, one strand shown
# T10 sequence: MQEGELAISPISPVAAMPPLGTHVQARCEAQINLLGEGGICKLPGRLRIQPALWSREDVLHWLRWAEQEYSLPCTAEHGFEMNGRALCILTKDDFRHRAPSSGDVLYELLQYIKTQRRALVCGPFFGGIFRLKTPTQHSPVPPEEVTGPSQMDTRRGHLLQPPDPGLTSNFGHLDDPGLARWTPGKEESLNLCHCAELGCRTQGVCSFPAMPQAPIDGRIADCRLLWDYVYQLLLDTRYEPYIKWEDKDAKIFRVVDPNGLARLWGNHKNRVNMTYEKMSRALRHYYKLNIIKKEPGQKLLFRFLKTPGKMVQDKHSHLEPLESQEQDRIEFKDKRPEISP
# Summary of the method: as §1
# ELF5 = target: T11, ELF5 (Homo sapiens, UniProt Q9UKW6-2 1-255); conditions: protein: recombinant; tags: N-terminal GST; dsDNA, one strand shown
# T11 sequence: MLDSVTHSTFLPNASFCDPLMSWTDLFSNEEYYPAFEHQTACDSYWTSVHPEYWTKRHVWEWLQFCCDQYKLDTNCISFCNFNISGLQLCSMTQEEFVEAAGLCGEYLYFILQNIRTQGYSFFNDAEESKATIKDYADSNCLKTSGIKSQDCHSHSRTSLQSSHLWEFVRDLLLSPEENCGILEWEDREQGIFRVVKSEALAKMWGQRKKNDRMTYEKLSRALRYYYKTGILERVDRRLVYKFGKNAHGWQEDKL
# Summary of the method: as §1
# ETV3 = target: T12, ETV3 (Homo sapiens, UniProt P41162-2 1-143); conditions: protein: recombinant; tags: N-terminal GST; dsDNA, one strand shown
# T12 sequence: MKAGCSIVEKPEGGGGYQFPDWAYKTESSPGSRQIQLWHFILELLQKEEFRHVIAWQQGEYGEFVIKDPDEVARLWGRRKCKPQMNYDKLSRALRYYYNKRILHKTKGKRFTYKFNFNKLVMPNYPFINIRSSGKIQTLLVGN
# Summary of the method: as §1
# ETV6 = ETV6 (Homo sapiens, UniProt P41212 1-452); conditions: protein: recombinant; tags: N-terminal GST; dsDNA, one strand shown
# Summary of the method: as §1
# Chain of ETV5 (P41161 whole entry): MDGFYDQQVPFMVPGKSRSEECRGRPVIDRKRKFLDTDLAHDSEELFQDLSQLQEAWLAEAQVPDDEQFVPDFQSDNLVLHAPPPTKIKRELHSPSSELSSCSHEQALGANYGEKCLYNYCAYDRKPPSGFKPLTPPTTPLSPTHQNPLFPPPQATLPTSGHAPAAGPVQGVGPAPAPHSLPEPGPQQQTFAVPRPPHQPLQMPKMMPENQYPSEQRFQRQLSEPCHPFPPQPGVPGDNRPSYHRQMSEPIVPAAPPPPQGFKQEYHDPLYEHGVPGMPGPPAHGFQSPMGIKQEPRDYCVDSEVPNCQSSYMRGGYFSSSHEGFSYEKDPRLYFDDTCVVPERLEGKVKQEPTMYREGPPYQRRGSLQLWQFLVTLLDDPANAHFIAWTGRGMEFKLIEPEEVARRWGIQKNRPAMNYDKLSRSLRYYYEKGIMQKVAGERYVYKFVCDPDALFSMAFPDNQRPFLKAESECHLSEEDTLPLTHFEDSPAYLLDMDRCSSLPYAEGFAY
# Chain of ELF4 (Q99607 whole entry): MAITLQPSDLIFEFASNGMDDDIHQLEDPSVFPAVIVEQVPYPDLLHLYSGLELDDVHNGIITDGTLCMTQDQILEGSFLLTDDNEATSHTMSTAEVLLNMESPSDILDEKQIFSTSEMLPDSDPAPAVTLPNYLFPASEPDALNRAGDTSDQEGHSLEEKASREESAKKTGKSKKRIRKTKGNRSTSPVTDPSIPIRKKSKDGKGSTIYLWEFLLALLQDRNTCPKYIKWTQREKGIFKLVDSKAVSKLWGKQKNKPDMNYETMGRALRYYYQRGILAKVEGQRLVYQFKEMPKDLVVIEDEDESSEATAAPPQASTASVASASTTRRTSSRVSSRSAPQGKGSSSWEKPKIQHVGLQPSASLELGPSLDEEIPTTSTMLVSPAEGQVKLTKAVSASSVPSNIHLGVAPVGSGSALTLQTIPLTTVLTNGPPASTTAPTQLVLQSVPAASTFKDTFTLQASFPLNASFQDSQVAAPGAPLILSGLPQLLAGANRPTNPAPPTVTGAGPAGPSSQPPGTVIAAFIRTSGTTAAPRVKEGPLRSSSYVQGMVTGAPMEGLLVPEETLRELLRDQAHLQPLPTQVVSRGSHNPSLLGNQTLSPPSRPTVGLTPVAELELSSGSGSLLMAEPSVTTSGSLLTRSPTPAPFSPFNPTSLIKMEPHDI
# Chain of CRX (O43186 whole entry): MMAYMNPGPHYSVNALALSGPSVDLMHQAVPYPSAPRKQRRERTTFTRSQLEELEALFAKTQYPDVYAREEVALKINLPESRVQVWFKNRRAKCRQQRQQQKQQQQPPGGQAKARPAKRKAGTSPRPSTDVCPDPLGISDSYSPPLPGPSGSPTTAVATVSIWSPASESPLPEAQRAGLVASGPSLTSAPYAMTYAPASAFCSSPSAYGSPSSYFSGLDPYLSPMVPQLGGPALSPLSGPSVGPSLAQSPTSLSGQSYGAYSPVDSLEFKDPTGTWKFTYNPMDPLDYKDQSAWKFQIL
# Chain of ETV6 (P41212 whole entry): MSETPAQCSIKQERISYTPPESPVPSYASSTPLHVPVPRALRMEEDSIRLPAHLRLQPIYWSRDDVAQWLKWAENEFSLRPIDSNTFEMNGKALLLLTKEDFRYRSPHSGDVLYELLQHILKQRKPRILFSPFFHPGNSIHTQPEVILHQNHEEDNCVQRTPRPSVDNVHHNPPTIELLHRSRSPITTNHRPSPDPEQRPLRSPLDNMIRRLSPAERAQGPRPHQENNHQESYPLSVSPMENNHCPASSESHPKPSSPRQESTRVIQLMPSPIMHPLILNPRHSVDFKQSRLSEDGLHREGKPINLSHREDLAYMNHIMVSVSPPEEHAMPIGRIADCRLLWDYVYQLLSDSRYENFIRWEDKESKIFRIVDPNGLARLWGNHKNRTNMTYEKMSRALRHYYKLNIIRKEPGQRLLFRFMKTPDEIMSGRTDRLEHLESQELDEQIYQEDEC
# Chain of ETV1 (P50549 whole entry): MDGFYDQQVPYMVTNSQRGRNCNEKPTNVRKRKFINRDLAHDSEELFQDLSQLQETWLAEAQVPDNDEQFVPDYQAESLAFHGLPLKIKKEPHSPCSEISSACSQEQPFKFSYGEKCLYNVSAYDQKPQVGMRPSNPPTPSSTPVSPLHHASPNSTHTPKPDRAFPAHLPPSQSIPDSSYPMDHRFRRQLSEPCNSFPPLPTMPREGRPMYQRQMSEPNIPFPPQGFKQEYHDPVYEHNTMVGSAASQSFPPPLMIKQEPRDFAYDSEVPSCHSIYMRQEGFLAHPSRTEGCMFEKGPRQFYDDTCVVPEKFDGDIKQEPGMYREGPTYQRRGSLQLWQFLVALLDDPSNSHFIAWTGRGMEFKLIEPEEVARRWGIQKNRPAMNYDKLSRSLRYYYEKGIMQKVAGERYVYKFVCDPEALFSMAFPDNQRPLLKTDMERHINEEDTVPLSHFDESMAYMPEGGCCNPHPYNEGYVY
# Chain of HSF1 (Q00613 whole entry): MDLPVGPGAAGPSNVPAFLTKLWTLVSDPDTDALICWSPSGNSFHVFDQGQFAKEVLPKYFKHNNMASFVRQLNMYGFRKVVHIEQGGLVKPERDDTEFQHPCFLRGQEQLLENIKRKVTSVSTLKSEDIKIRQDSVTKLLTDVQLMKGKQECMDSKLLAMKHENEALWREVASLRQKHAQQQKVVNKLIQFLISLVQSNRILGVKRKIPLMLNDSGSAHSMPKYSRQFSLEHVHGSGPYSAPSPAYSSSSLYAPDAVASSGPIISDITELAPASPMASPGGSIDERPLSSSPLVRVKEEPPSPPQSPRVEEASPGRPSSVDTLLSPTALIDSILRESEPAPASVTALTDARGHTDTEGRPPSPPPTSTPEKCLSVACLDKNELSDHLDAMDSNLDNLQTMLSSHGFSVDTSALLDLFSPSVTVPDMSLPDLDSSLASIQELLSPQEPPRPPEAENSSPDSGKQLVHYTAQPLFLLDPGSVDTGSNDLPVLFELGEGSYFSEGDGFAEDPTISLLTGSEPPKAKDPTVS
sequence,measurement,setting,value
AACACA,binding signal,FEV,"1.31 fold enrichment (6-mer frequency, TF over GST control)"
same,binding signal,ETV5,"1.33 fold enrichment (6-mer frequency, TF over GST control)"
same,binding signal,HSF1,"1.13 fold enrichment (6-mer frequency, TF over GST control)"
same,binding signal,SPIC,"1.33 fold enrichment (6-mer frequency, TF over GST control)"
same,binding signal,ELF4,"1.32 fold enrichment (6-mer frequency, TF over GST control)"
same,binding signal,ELK4,"1.42 fold enrichment (6-mer frequency, TF over GST control)"
same,binding signal,ETV2,"1.49 fold enrichment (6-mer frequency, TF over GST control)"
same,binding signal,ELF3,"1.26 fold enrichment (6-mer frequency, TF over GST control)"
same,binding signal,CRX,"1.1 fold enrichment (6-mer frequency, TF over GST control)"
same,binding signal,ETV1,"1.27 fold enrichment (6-mer frequency, TF over GST control)"
same,binding signal,ERF,"1.39 fold enrichment (6-mer frequency, TF over GST control)"
same,binding signal,ETV3L,"1.34 fold enrichment (6-mer frequency, TF over GST control)"
same,binding signal,ETS2,"1.38 fold enrichment (6-mer frequency, TF over GST control)"
same,binding signal,SPDEF,"1.41 fold enrichment (6-mer frequency, TF over GST control)"
same,binding signal,ETV7,"1.46 fold enrichment (6-mer frequency, TF over GST control)"
same,binding signal,ELF5,"1.36 fold enrichment (6-mer frequency, TF over GST control)"
same,binding signal,ETV3,"1.35 fold enrichment (6-mer frequency, TF over GST control)"
same,binding signal,ETV6,"1.29 fold enrichment (6-mer frequency, TF over GST control)"
